Values joined by “and” are separate entries in the source; they are usually repeats but may differ in a detail not shown here. Equal entries are not always repeated. Inconclusive results are not listed. Where a call stands in place of a potency, no number is given. Some compounds were tested as several samples or in several runs, with calls that do not always agree. Active and inactive are the calls of the source. Unless noted, the call rests on the fitted dose curve.
Columns and labels:
[1] = Nuclear factor erythroid 2-related factor 2/antioxidant responsive element (Nrf2/ARE) small molecule agonists: luciferase reporter gene qHTS assay in human keratinocytes (AID 1919969); further: nearly all actives have a fitted effect of over 35% in size; further: potency means the concentration at half of the fitted maximal effect
[2] = target: Gonadotropin-releasing hormone receptor (Homo sapiens) (UniProt P30968); assay: Human gonadotropin-releasing hormone receptor (GnRHR) small molecule agonists, calcium flux assay in GnRHR-HEK293 cells (AID 1920063); further: nearly all actives have a fitted effect of over 35% in size
Summary of the method: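 HEK293 cells stably expressing human GnRHR were dye-loaded for 1 h at 37 C. Compound was added in agonist mode and fluorescence (Ex/Em 480/540) recorded kinetically for 3 min. Fifteen concentrations, triplicates.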

[3] = target: KiSS-1 receptor (Homo sapiens) (UniProt Q969F8); assay: Human kisspeptin (KISS1R) small molecule agonists, calcium flux assay in KISS1R-HEK293 cells (AID 1920064; active means well fitted curve in the direction sought with a large enough effect in the repeat runs; an effect the other way counts as inactive or inconclusive)
Summary of the method: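 HEK293 cells stably expressing human KISS1R were loaded with calcium dye for 1 h at 37 C, then given compound; fluorescence (Ex/Em 480/540) was read kinetically for 3 min. Fifteen concentrations, triplicate.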

[4] = G protein-coupled receptor (GPCR) small molecule agonists, calcium flux assay: HEK293 wild type cell line counter screen (AID 1920065)
Summary of the method: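 Wild-type HEK293 cells plated 18 h, loaded with calcium dye 1 h at 37 C, then compounds added in agonist mode (ATP as positive control). Kinetic fluorescence Ex/Em 480/540 recorded 3 min at 1 sec intervals; 15 concentrations, triplicate.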

[5] = p53 small molecule agonists, cell-based qHTS assay with human liver microsomes (AID 1963577)
Summary of the method: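 Compounds act here after metabolic activation: human liver microsomes and NADPH, both at 0.5 mg/mL final, were co-added to p53RE-bla cells. Incubation ran 16 h at 37 C, followed by LiveBLAzer detection.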

[6] = p53 small molecule agonists, cell-based qHTS assay with rat liver microsomes (AID 1963578)
Summary of the method: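 Read-out is beta-lactamase reporter fluorescence (LiveBLAzer, 2 h, room temperature, dark) in p53RE-bla cells treated 16 h at 37 C with compound, rat liver microsomes and NADPH, both 0.5 mg/mL final.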

[7] = p53 small molecule agonists, cell-based qHTS assay with human liver microsomes: qHTS cell viability counter screen (AID 1963579); further: nearly all actives have a fitted effect of over 45% in size; further: potency means the concentration at half of the fitted maximal effect
Summary of the method: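 Cells carrying the p53 response-element beta-lactamase reporter are treated for 16 h at 37 C with test compounds in the presence of human liver microsomes and NADPH (both 0.5 mg/mL final); ATP-based CellTiter-Glo luminescence then reports viability.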

[8] = p53 small molecule agonists, cell-based qHTS assay with rat liver microsomes: qHTS cell viability counter screen (AID 1963580); further: nearly all actives have a fitted effect of over 45% in size
Summary of the method: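 p53RE-bla HCT-116 cells were exposed 16 h at 37 C to compounds with rat liver microsomes (0.5 mg/mL) and NADPH (0.5 mg/mL). Viability was measured in the same wells as ATP content by CellTiter-Glo luminescence.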

[9] = p53 small molecule agonists, cell-based qHTS assay: qHTS cell viability counter screen (AID 1963581); further: nearly all actives have a fitted effect of over 45% in size; further: potency means the concentration at half of the fitted maximal effect
Summary of the method: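 p53RE-bla HCT-116 cells, compounds added 5 h after plating and incubated 16 h at 37 C. Cytotoxicity measured in the same wells as intracellular ATP by CellTiter-Glo luminescence after 30 min at room temperature.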

[10] = p53 small molecule agonists, cell-based qHTS assay (AID 1963582; active means well fitted activation curve with a large enough effect in the signal ratio in the repeat runs, not every such curve was filed as active; the % refers to the signal ratio)
Summary of the method: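 p53RE-bla reporter cells, compounds added in DMSO after 5 h plating, incubated 16 h at 37 C. Beta-lactamase read via 2 h room-temperature LiveBLAzer B/G FRET substrate, fluorescence intensity.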

[11] = target: 5-hydroxytryptamine receptor 2A (Homo sapiens) (UniProt P28223); assay: 5-hydroxytryptamine receptor 2A (HTR2A) small molecule agonists, cell-based qHTS assay (AID 1963587); further: nearly all actives have a fitted effect of over 30% in size
Summary of the method: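 CHO cells stably expressing human HTR2A, plated 18 h, loaded with calcium dye 1 h at 37 C. Agonist mode: compounds added and intracellular calcium fluorescence recorded kinetically for 2 min at 1 sec intervals.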

[12] = target: Muscarinic acetylcholine receptor M1 (Homo sapiens) (UniProt P11229); assay: Cholinergic receptor muscarinic 1 (CHRM1) small molecule antagonists, cell-based qHTS assay (AID 1963588); further: nearly all actives have a fitted effect of over 40% in size; further: potency means the concentration at half of the fitted maximal effect
Summary of the method: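 CHRM1-CHO calcium-flux assay, antagonist mode. Cells were seeded 18 h, dye-loaded 1 h at 37 C and given compound for 5 min at RT, then acetylcholine was added at 50nM. FDSS fluorescence was read 3 min; 15 concentrations, three runs.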

[13] = target: Muscarinic acetylcholine receptor M1 (Homo sapiens) (UniProt P11229); assay: Cholinergic receptor muscarinic 1 (CHRM1) small molecule agonists, cell-based qHTS assay (AID 1963589); further: nearly all actives have a fitted effect of over 35% in size
Summary of the method: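 CHO cells stably expressing human CHRM1 were loaded with calcium dye for 1 h at 37 C, then compound was added in agonist mode. Intracellular calcium fluorescence was followed kinetically at 1 s intervals. Fifteen concentrations were tested in three independent runs.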

[14] = cAMP Responsive Elements (CRE) small molecule agonists, cell-based qHTS assay (AID 1963590)
Summary of the method: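 CRE-bla HEK 293T cells, 2,000/well in DMEM with 10% dialyzed FBS and 25 mM HEPES, pre-incubated 18 h at 37 C, then exposed to compound 3 h at 37 C. Beta-lactamase reporter read with LiveBLAzer B/G FRET substrate after 2 h at room temperature.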

[15] = cAMP Responsive Elements (CRE) small molecule antagonists, cell-based qHTS assay (AID 1963591; active means well fitted inhibition curve with a large enough effect in the signal ratio in the repeat runs, not every such curve was filed as active; the % refers to the signal ratio)
Summary of the method: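 CRE-bla HEK293T cells plated 18 h, then given compound plus NKH477 at 0.25 uM final for 3 h at 37C. Beta-lactamase reporter read with LiveBLAzer B/G FRET substrate after 2 h at room temperature.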

[16] = target: Beta-2 adrenergic receptor (Homo sapiens) (UniProt P07550); assay: Adrenergic beta2 receptor (ADRB2) small molecule antagonists, cell-based qHTS assay (AID 1963592); further: series mostly up to about 92 µM; nearly all actives have a fitted effect of over 50% in size
Summary of the method: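 Cells (CHO, stable ADRB2 overexpression) incubated 18-20hr at 37C; compounds added from DMSO; agonist mix (1nM isoproterenol, 100uM IBMX, 25uM Ro-20-1724) added; 0.5hr RT; d2-cAMP and anti-cAMP-cryptate added; 1hr RT; 665/615 nm read.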

[17] = target: D(2) dopamine receptor (Homo sapiens) (UniProt P14416); assay: Dopamine D2 receptor (DRD2) small molecule agonists, cell-based qHTS assay (AID 1963594); further: nearly all actives have a fitted effect of over 35% in size
Summary of the method: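 HEK293 cells stably expressing human DRD2, pre-treated with PDE inhibitor Ro20-1724 (0.1 mM final) and compound 10 min at room temperature, then stimulated with NKH477 (200nM […]) for 30 min. cAMP read by HTRF (665/620 nm).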

[18] = target: D(2) dopamine receptor (Homo sapiens) (UniProt P14416); assay: Dopamine D2 receptor (DRD2) small molecule antagonists, cell-based qHTS assay (AID 1963595; active means well fitted inhibition curve with a large enough effect in the signal ratio in the repeat runs, with a control signal flat; the % refers to the signal ratio)
Summary of the method: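 Readout: HTRF cAMP, cAMP-d2 competing with cellular cAMP for anti-cAMP cryptate, read after 1 h. Cells: DRD2-HEK293. Conditions: 0.1 mM Ro20-1724, 12 nM quinpirole, 200 nM NKH477, 30 min RT.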

[19] = target: 5-hydroxytryptamine receptor 2A (Homo sapiens) (UniProt P28223); assay: 5-hydroxytryptamine receptor 2A (HTR2A) small molecule antagonists, cell-based qHTS assay (AID 1963586); further: nearly all actives have a fitted effect of over 45% in size
Summary of the method: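 Antagonist-mode intracellular calcium assay: DOI (4 nM) added after 5 min compound pre-incubation at room temperature to dye-loaded HTR2A-CHO cells. Fluorescence followed for 3 min, sampled every second.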

[20] = Nuclear factor erythroid 2-related factor 2/antioxidant responsive element (Nrf2/ARE) small molecule agonists: qHTS cell viability counter screen in human keratinocytes (AID 1919968; active means well fitted curve in the direction sought with a large enough effect in the repeat runs; an effect the other way counts as inactive or inconclusive; further: potency means the concentration at half of the fitted maximal effect; nearly all actives have a fitted effect of over 55% in size)
Summary of the method: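 KeratinoSens HaCaT cells, 1,500/well, preincubated 5 h, then exposed to compounds in DMSO for 23 h at 37 C/5% CO2. Viability read as CellTiter-Fluor fluorescence after 1 h, in the same wells as the ARE-luciferase read.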

Chain of D(2) dopamine receptor (Homo sapiens) (P14416 whole entry, looked up): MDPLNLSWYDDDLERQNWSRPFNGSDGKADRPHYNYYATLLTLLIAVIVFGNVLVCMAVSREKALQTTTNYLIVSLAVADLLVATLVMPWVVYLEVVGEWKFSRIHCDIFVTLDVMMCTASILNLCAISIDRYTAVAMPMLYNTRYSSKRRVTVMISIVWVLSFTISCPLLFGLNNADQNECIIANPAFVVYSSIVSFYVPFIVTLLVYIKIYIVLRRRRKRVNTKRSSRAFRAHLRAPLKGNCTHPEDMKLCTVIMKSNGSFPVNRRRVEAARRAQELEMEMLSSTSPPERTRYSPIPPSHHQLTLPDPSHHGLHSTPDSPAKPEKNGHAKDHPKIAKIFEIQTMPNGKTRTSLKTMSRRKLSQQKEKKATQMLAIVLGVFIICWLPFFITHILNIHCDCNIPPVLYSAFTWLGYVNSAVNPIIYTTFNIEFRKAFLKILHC
Chain of KiSS-1 receptor (Homo sapiens) (Q969F8 whole entry, looked up): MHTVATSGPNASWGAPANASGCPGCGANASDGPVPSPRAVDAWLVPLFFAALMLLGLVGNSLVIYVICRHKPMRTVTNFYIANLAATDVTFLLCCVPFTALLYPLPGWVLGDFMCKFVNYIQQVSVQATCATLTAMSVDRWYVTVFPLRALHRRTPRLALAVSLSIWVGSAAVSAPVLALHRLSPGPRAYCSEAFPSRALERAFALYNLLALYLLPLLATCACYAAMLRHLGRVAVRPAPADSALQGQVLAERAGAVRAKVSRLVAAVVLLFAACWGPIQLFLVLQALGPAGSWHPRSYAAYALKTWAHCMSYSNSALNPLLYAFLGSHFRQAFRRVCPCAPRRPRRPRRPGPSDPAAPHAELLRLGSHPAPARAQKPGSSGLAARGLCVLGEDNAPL
Chain of Muscarinic acetylcholine receptor M1 (Homo sapiens) (P11229 whole entry, looked up): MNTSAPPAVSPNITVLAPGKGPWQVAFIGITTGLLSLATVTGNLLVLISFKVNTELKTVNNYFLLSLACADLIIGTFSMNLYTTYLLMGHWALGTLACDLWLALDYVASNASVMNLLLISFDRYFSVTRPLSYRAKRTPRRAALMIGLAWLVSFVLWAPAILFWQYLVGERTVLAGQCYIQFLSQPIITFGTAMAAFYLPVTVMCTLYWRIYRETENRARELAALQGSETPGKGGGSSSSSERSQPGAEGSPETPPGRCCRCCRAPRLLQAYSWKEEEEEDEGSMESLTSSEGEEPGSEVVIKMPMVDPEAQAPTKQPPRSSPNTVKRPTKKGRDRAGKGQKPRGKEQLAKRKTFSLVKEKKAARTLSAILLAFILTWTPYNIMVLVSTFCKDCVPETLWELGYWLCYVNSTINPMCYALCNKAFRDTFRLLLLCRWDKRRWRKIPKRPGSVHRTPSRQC
Chain of 5-hydroxytryptamine receptor 2A (Homo sapiens) (P28223 whole entry, looked up): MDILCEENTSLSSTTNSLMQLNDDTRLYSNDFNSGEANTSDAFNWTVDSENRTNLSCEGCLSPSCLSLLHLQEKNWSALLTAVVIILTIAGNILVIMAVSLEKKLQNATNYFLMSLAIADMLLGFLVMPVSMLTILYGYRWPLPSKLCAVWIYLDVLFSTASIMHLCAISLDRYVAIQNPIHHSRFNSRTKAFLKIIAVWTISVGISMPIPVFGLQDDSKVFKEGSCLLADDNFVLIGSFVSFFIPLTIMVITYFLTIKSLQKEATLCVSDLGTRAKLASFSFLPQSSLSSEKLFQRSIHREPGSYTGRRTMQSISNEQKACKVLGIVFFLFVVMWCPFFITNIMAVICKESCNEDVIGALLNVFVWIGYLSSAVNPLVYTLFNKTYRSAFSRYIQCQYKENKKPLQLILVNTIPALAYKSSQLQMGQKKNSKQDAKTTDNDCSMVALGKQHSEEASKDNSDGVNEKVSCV
Chain of Gonadotropin-releasing hormone receptor (Homo sapiens) (P30968 whole entry, looked up): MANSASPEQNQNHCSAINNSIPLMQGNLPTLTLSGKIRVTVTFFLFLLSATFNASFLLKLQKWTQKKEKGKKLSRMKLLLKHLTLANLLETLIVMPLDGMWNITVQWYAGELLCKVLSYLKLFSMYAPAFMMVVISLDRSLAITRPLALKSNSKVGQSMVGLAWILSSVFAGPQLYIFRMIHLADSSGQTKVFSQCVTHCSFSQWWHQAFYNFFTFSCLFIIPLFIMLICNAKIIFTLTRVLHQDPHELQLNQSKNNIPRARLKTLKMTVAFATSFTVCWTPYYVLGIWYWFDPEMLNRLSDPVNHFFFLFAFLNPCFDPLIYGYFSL
Chain of Beta-2 adrenergic receptor (Homo sapiens) (P07550 whole entry, looked up): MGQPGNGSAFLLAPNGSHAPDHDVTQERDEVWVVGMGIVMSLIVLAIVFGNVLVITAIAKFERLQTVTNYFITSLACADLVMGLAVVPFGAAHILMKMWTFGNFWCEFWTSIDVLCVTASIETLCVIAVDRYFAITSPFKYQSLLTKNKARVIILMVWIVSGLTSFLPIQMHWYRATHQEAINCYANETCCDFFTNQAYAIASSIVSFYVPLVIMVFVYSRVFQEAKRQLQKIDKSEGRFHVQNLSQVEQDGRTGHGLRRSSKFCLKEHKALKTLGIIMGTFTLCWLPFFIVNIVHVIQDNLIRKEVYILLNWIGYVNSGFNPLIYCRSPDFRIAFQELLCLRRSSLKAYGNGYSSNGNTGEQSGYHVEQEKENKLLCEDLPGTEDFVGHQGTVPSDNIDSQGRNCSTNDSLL

SMILES	Potency [1]	Potency [2]	Potency [3]	Potency [4]	Potency [5]	Potency [6]	Potency [7]	Potency [8]	Potency [9]	Potency [10]	Potency [11]	Potency [12]	Potency [13]	Potency [14]	Potency [15]	Potency [16]	Potency [17]	Potency [18]	Potency [19]	Potency [20]
C=CC[N+]1([C@H]2C[C@H]3[C@@H]4CC[C@H]5C[C@H](OC(C)=O)[C@@H](N6CCCCC6)C[C@]5(C)[C@H]4CC[C@]3(C)[C@H]2OC(=O)CC)CCCCC1	inactive	inactive	inactive	inactive	inactive	inactive	inactive	inactive	inactive	inactive	inactive	inactive	inactive	inactive	inactive	inactive	inactive	inactive		
CCCCCCCCCCCCCCCS(=O)(=O)Oc1ccccc1	inactive	inactive	inactive	inactive	inactive	inactive	inactive	inactive	inactive	inactive	inactive	inactive	inactive	inactive	inactive	inactive	inactive		inactive	
Cc1cc(Nc2ccc(O)cc2)ccc1N	43.1 µM (active)	inactive	inactive	inactive	inactive	inactive	inactive	inactive	inactive	inactive	inactive	inactive	inactive	inactive	inactive				inactive	
CCc1ccc(C(c2ccc(CC)cc2)C(Cl)Cl)cc1	inactive and 27.3 µM (active)	inactive	inactive	inactive	inactive	inactive	inactive	inactive	inactive	inactive	inactive		inactive	inactive	inactive	inactive	inactive		inactive	
CC(CN)CC(C)(C)CCN (centres undefined)	inactive	inactive	inactive	inactive	inactive	inactive	inactive	inactive	inactive	inactive	inactive	10.8 µM (active)		inactive	inactive	inactive		inactive	inactive	
CCCCC(CC)CN1CN(CC(CC)CCCC)CC(C)(N)C1 (centres undefined)	inactive	inactive	inactive	inactive	inactive	inactive	inactive	inactive	inactive	inactive		inactive	inactive		inactive	inactive	inactive	inactive		
CCOc1nc2cccc(C(=O)OC(C)OC(=O)OC3CCCCC3)c2n1Cc1ccc(-c2ccccc2-c2nn[nH]n2)cc1 (centres undefined)				inactive	inactive	inactive	12.9 µM (active)		14.5 µM (active)			inactive	inactive			inactive	inactive	inactive	inactive	48.5 µM (active)
